Source: PubChem (Johns Hopkins Ion Channel Center)
KCNQ2 inh – inhibitors of rat KCNQ2 potassium channel. hit rate 1.1% among 310,000. CHO-K1 KCNQ2, FluxOR thallium flux, 20 min; stronger effect = lower value. O88943. B-score at 10 µM. AID 2156;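 active = fluorescence ratio B-score at most minus 3 library SDs, with starting brightness B-score within 2 library SDs, cut at about -5.5 in these data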
Target sequence (O88943 whole entry, looked up): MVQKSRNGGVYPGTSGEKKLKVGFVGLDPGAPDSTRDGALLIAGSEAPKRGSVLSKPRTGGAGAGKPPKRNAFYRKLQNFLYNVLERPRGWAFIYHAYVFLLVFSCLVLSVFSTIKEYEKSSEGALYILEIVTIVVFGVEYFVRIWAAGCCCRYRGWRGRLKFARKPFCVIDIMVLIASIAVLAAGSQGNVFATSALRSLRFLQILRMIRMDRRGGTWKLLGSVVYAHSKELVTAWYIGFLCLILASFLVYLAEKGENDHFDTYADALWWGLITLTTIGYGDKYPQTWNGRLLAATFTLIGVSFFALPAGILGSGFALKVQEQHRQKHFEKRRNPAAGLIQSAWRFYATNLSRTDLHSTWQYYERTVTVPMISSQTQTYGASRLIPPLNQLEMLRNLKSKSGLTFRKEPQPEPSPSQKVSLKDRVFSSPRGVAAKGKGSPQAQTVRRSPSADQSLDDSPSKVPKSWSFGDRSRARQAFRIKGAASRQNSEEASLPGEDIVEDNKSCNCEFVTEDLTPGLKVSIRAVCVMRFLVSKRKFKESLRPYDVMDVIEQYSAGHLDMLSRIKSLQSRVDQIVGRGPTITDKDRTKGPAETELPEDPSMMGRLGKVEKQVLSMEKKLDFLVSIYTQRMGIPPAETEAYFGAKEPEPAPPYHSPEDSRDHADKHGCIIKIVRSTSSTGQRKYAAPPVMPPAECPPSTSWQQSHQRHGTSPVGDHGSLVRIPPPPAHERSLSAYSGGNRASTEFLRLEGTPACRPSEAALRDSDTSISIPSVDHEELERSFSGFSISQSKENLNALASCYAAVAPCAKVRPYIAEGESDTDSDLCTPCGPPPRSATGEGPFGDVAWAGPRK
KCNQ2 enhance – potentiators of rat KCNQ2 potassium channel; O88943; CHO-K1 KCNQ2, FluxOR thallium flux fluorescence; stronger effect = higher value; B-score at 10 µM; hit rate 0.54% among 310,000; AID 2239;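 active = fluorescence ratio B-score at least 3 SD of library B-scores, with initial fluorescence B-score within 3 of them, cut at about 5.3 in these data; same plate scores as AID 2156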;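 also: B-score of peak minus minimum over baseline fluorescence ratio after K+ and Tl+ stimulus; positive B-score means potentiation of KCNQ2 with more thallium influx and brighter signal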
Of the large screens only hits and unclear results are named; the others gave an inactive call. This is a sample that favours compounds with a hit; in the whole collection about 1.6% have one here.

Oc1c(Cl)cc(Cl)cc1C=Nc1ccc(N2CCOCC2)cc1	none
C=CCN(CC=C)C(=S)NC(=O)c1ccc(OC)cc1	none
COc1cccc(/C=N/N2CCN(c3ccccc3OC)CC2)c1	KCNQ2 inh -5.55
O=C(Nc1ccccc1F)NC1CCN(Cc2nnnn2Cc2ccc(F)cc2)CC1	none
CCOC(=O)c1sc(Nc2nc3c(OC)cccc3s2)nc1C	none
CS(=O)(=O)c1ccccc1COC(=O)Nc1ccc(Cl)cc1	none (no result: KCNQ2 enhance)
CCn1c2ccccc2c2cc(NC(=O)CN3CCCC3)ccc21	none
COc1cc(C2Sc3ccccc3NC3=C2C(=O)OC3)cc(OC)c1OC (configuration not stated)	none (no result: KCNQ2 enhance)
CCOC(=O)C1=NN(c2cccc(Cl)c2)C2=NC(C)=C(C(=O)OC)C(c3cccs3)N12 (configuration not stated)	KCNQ2 inh -5.7
O=C(Nc1cc(Sc2nc3ccccc3s2)cc([N+](=O)[O-])c1)c1ccccc1F	KCNQ2 inh -6.03
CN(C)/N=C/c1ccc(OC(=O)c2cccc([N+](=O)[O-])c2)cc1	none (no result: KCNQ2 enhance)
CCNC(=O)c1ccccc1SCc1ccccc1	KCNQ2 inh -7.41
CCN(CC)C(=O)Oc1ccc(Cl)c2cccnc12	none (no result: KCNQ2 enhance)
CCOC(=O)Cn1nc(-c2ccccc2)c2ccccc2c1=O	none
O=C(C1=C[C@@H](c2ccc(Br)cc2)C[C@@H](OCCCCO)O1)N1CCN(Cc2ccc3c(c2)OCO3)CC1	KCNQ2 inh -6.2
Cn1nc(C(=O)NC2CCCCC2)c2c1-c1ccccc1SC2	none (no result: KCNQ2 enhance)
Nc1n[nH]c(=S)n1-c1ccc(Cl)cc1	none (no result: KCNQ2 enhance)
Clc1ccc(CN(CC2CCCO2)C(c2cccs2)c2nnnn2C2CCCC2)cc1 (configuration not stated)	none (no result: KCNQ2 enhance)
COC(=O)c1c(C(=O)OC)c(-c2ccc(C(C)(C)C)cc2)n2c1CS(=O)C2 (configuration not stated)	KCNQ2 inh -8
COc1ccccc1OCC(=O)N(Cc1nc(-c2ccc(Cl)cc2)no1)C(C)C	none (no result: KCNQ2 enhance)
O=C(O)/C=C/c1cccc(OCc2ccccc2)c1	none
CCOC(=O)c1cnc2ccccc2c1Nc1cccc(C(=O)O)c1	none
Cc1oc2c(cc(NS(=O)(=O)c3ccc(C(C)C)cc3)c3ccccc32)c1C(=O)O	KCNQ2 inh -5.8
COc1ccccc1NC(=O)CCc1c(C)nc2c(-c3ccc(F)cc3)c(C)nn2c1C	none
CCn1c(SCc2ccccc2Cl)nc2ccccc21	KCNQ2 inh -6.6
O=C(Nc1ccc2c(c1)OCCO2)c1cc2sccc2n1Cc1ccc(F)cc1	KCNQ2 inh -6.1
Clc1ccc(COc2ccccc2CNCc2cccnc2)cc1	none
Cc1cc(C)c(S(=O)(=O)N(C)CC(=O)N2CCCCC2)c(C)c1	none (no result: KCNQ2 enhance)
O=C(Nc1nnc(-c2ccccc2)s1)c1ccc(F)cc1	none (no result: KCNQ2 enhance)
COc1ccccc1C(=O)NC(=S)Nc1cccc2cc(O)ccc12	KCNQ2 inh -7.9
Cc1cc(S(=O)(=O)NCc2ccco2)c(C)cc1Cl	none (no result: KCNQ2 enhance)
O=C(c1ccc(Cl)cc1)c1oc2ccccc2c1CS(=O)c1ccccc1 (configuration not stated)	KCNQ2 inh -5.7
COc1ccc(-c2cc(C(=O)Nc3cc(C)on3)c3ccccc3n2)c(OC)c1	none (no result: KCNQ2 enhance)
COc1ccc(C2=NN(C(=O)CSc3nc(=O)n4cccc(C)c4n3)C(c3ccc(C)cc3)C2)cc1 (configuration not stated)	KCNQ2 inh -7.4
CC(Cl)C(=O)Nc1ncc(C(F)(F)F)cc1Cl (configuration not stated)	none
OCC1(CCOc2ccccc2)CCN(Cc2ccncc2)CC1	none (no result: KCNQ2 enhance)
COc1ccc(C)cc1NC(=O)C1CCN(S(=O)(=O)c2cccs2)CC1	none (no result: KCNQ2 enhance)
CCOc1cc2[nH]c(=S)n(CCOC)c(=O)c2cc1OCC	none
COc1ccc(CN2CCN(c3ccccn3)CC2)c(OC)c1C	none
CC(=N\NC(=O)c1ccc([N+](=O)[O-])cc1)/C(=N/O)C(=O)Nc1ccccc1	KCNQ2 inh -5.79
CCOc1ccc(CCNC(=O)COC(=O)c2nc3nc(C)cc(C)n3n2)cc1OCC	none (no result: KCNQ2 enhance)
O=C(CCSc1nnc2ccccn12)Nc1ccc(F)cc1	none
O=C(COC(=O)c1ccc2ccccc2n1)Nc1cccc(S(=O)(=O)NC2=NCCCCC2)c1	none
C(=C\c1ccccc1)/CSc1nnc(-c2ccccc2)n1Cc1ccco1	KCNQ2 inh -5.93
COc1cc(/C=N/NC(=O)c2c(-c3ccccc3)noc2C)ccc1O	none (no result: KCNQ2 enhance)
COc1ccc(S(=O)(=O)N2CCN(c3ccc(C)cc3C)CC2)cc1OC	none (no result: KCNQ2 enhance)
COc1ccc(/C(N)=N/OC(=O)Cc2cccs2)cc1OC	none
